Results filed as inconclusive are left out. The source holds several records for some structures; these can differ, active in one and inactive in another. Active and inactive are the calls of the source. Unless noted, calls come from the whole dose curve; as a rule, active = well fitted curve in the direction sought with a large enough effect; inconclusive = small, poorly fitted or top-dose-only effect, or another doubt; inactive = no such curve, though single readings can be large; an effect the other way counts as inactive or inconclusive.
How the values were obtained:
[1] = molecular target: Cellular tumor antigen p53 (Homo sapiens) (UniProt P04637); assay: Primary qHTS for small molecule compounds that upregulate eGFP-tagged delta133p53alpha (in N-terminal) cells. (AID 2060322); conditions: NCI-H358 eGFP-delta133p53alpha fluorescence, 24 h; activation: active compounds read high; note: nearly all actives have a fitted effect of over 75% in size; note: potency is the fitted concentration of half-maximal effect;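 for activation: 0% = DMSO vehicle and 100% = reference activator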
How it was run: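 NCI-H358 cells pre-induced 24 h with 10 ng/ml doxycycline to express N-terminal eGFP-delta133p53alpha, then dosed 24 h at 37C without doxycycline; fixed, Hoechst-stained, GFP intensity by laser scanning cytometry, normalized to DMSO (0%) and 57.5 uM 5-azacytidine (100%).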

[2] = molecular target: Aldehyde dehydrogenase, mitochondrial (Homo sapiens) (UniProt P05091); assay: qHTS for Inhibitors of the Aldehyde Dehydrogenase Family (ALDH2) Primary screen (AID 2061308); conditions: ALDH2 enzyme inhibition qHTS, 1536-well; series mostly up to 56 µM;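 note: plate controls were vehicle for no effect and reference inhibitor for full effect; nearly all actives have a fitted effect of over 55% in size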
[3] = BET inhibitor-based combinations targeting novel dependencies in MECOM-rearranged (r) AML: SET-2 cell line (AID 2202231); conditions: SET-2 AML cells viability, CellTiter-Glo luminescence, 48 h; viability: active compounds read low, concentration not given here; note: nearly all actives have a fitted effect of over 35% in size; note: potency is the fitted concentration of half-maximal effect;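 for viability: plate controls were DMSO treated cells for no effect and wells without cells for full effect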
How it was run: (§1)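 Viability of cells (500 per well) is scored by luminescent CellTiter-Glo at 48 hr post-dosing. Eleven-point titrations are normalized to DMSO and empty controls and reduced to AUC values.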

[4] = BET inhibitor-based combinations targeting novel dependencies in MECOM-rearranged (r) AML: OCI-AML3 cell line (AID 2202232); conditions: CellTiter-Glo luminescence, 48 h; Potency: OCI-AML3 viability; series mostly up to 46 µM; note: potency is the fitted concentration of half-maximal effect; nearly all actives have a fitted effect of over 35% in size
How it was run: as §1

[5] = BET inhibitor-based combinations targeting novel dependencies in MECOM-rearranged (r) AML: MV-4-11 cell line (AID 2202233); conditions: MV-4-11 AML viability, CellTiter-Glo luminescence, 48 h; series mostly up to 46 µM; note: nearly all actives have a fitted effect of over 45% in size; note: potency is the fitted concentration of half-maximal effect
How it was run: (§2)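 Using pin-tool transfer, drugs were added in 11 doses to cells (500/well), incubated 48 hr, and assessed with CellTiter-Glo. Z-AUC is a mean-centring transformation applied separately to each screened line.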

[6] = BET inhibitor-based combinations targeting novel dependencies in MECOM-rearranged (r) AML: HNT-34 cell line (AID 2202234); conditions: HNT-34 AML viability, CellTiter-Glo luminescence, 48 h; series mostly up to 46 µM; note: nearly all actives have a fitted effect of over 35% in size; note: potency is the fitted concentration of half-maximal effect
How it was run: as §2

[7] = BET inhibitor-based combinations targeting novel dependencies in MECOM-rearranged (r) AML: AML-191 cell line (AID 2202236; note: nearly all actives have a fitted effect of over 35% in size; note: potency is the fitted concentration of half-maximal effect); conditions: AML-191 viability, CellTiter-Glo luminescence, 48 h; series mostly up to 46 µM
How it was run: as §1

[8] = BET inhibitor-based combinations targeting novel dependencies in MECOM-rearranged (r) AML: AML-194 cell line (AID 2202237; note: nearly all actives have a fitted effect of over 40% in size; note: potency is the fitted concentration of half-maximal effect); conditions: AML-194 (MECOM-r AML) viability, CellTiter-Glo, 48 h; series mostly up to 46 µM
How it was run: as §1

[9] = molecular target: Retinaldehyde dehydrogenase 3 (Homo sapiens) (UniProt P47895); assay: qHTS for Inhibitors of the Aldehyde Dehydrogenase Family (ALDH1A3) Primary screen (AID 2061315); conditions: ALDH inhibition qHTS; series mostly up to 56 µM;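 note: plate controls were DMSO vehicle for no effect and reference inhibitor for full effect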
[10] = BET inhibitor-based combinations targeting novel dependencies in MECOM-rearranged (r) AML: UCSD-AML1 cell line (AID 2202235); conditions: UCSD-AML1 AML cells viability, CellTiter-Glo, 48 h; series mostly up to 46 µM; note: nearly all actives have a fitted effect of over 40% in size; note: potency is the fitted concentration of half-maximal effect
How it was run: as §2

[11] = molecular target: Aldehyde dehydrogenase, mitochondrial (Homo sapiens) (UniProt P05091); assay: qHTS for Inhibitors of the Aldehyde Dehydrogenase Family (ALDH2) Validation screens (AID 2061302; active = well fitted inhibition curve with a large enough effect; title and protocol of this record describe different tests;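 note: plate controls were DMSO vehicle for no effect and maximal DPI positive control response for full effect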); conditions: ALDH inhibition qHTS; series mostly up to 42.6 µM

Chain of Cellular tumor antigen p53 (Homo sapiens) (P04637 whole entry, looked up): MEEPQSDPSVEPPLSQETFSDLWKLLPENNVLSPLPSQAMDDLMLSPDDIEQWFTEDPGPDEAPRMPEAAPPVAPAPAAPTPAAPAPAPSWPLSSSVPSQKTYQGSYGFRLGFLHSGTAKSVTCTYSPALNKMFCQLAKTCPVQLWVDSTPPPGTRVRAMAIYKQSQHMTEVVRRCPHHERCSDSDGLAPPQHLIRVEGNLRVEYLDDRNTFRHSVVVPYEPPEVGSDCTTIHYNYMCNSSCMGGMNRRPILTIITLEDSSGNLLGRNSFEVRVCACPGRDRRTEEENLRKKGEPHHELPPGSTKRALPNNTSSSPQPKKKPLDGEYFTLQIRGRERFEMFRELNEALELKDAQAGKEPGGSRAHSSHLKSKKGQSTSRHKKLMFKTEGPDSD

COc1cc(N2CCC(N3CCN(C)CC3)CC2)ccc1Nc1ncc(Cl)c(Nc2ccccc2S(=O)(=O)C(C)C)n1
inactive: activation [1] 16.9% | Potency [2]
active: Potency [1] 30.1 µM | Potency [3] 18.6 µM | Potency [4] 2.63 µM | Potency [5] 0.468 µM | Potency [6] 16.6 µM | Potency [7] 10.5 µM | Potency [8] 16.6 µM

CN1c2ccccc2C(=O)N2CCc3c([nH]c4ccccc34)C21 (stereo not given)
active: Potency [1] 2.69 µM | Potency [3] 5.25 µM | Potency [4] 2.95 µM | Potency [6] 1.86 µM | Potency [7] 1.32 µM
inactive: activation [1] -3.8% | Potency [2] | Potency [9]

Fc1cc(-c2cccc3ncc(-c4cnn(C5CCNCC5)c4)nc23)cc(F)c1CN1CCOCC1
inactive: activation [1] -17.4% | Potency [2] | Potency [9]
active: Potency [1] 27.3 µM | Potency [3] 4.68 µM | Potency [4] 11.8 µM | Potency [5] 0.934 µM | Potency [6] 2.35 µM | Potency [10] 3.32 µM | Potency [7] 10.5 µM | Potency [8] 6.61 µM

CCc1cccc(CC)c1NC(=O)N1Cc2[nH]nc(NC(=O)c3ccc(N4CCN(C)CC4)cc3)c2C1
active: Potency [1] 12.2 µM | Potency [5] 1.32 µM | Potency [10] 14.8 µM | Potency [7] 5.25 µM | Potency [8] 9.34 µM
inactive: activation [1] 5.63% | Potency [2] | Potency [9]

COc1cc2nccc(Oc3ccc(NC(=O)C4(C(=O)Nc5ccc(F)cc5)CC4)cc3)c2cc1OC
active: Potency [1] 38.5 µM | Potency [5] 0.0166 µM | Potency [6] 2.95 µM
inactive: activation [1] 11.6% | Potency [2] | Potency [9]

COc1cc(N2CCC(O)CC2)ccc1Nc1cc(Nc2ccccc2S(=O)(=O)C(C)C)c2cc[nH]c2n1
active: Potency [1] 16.6 µM | Potency [4] 18.6 µM | Potency [5] 18.6 µM | Potency [6] 18.6 µM | Potency [10] 26.3 µM | Potency [7] 16.6 µM
inactive: activation [1] -59.5% | Potency [2]

O=C(O)c1ccc2c(c1)nc(Nc1cccc(Cl)c1)c1ccncc12
active: Potency [1] 23.9 µM | Potency [4] 8.33 µM | Potency [5] 3.32 µM | Potency [6] 2.63 µM | Potency [10] 5.9 µM | Potency [7] 7.42 µM | Potency [8] 7.42 µM
inactive: activation [1] 37.3% | Potency [2] | Potency [9]

CCNC(=O)Nc1ccc2ncc(Nc3ccc(C)cc3)nc2n1
inactive: activation [1] -1.61% | Potency [2] | Potency [9]
active: Potency [1] 30.1 µM

O=C(CCCCCCC(=O)Nc1ccc([C@H]2O[C@@H](CSc3nc(-c4ccccc4)c(-c4ccccc4)o3)C[C@@H](c3ccc(CO)cc3)O2)cc1)NO
active: Potency [1] 5.36 µM | Potency [6] 6.05 µM
inactive: activation [1] 47.5% | Potency [2] | viability [3] 106%

Cc1cc(Nc2ncc(Cl)c(Nc3ccccc3S(=O)(=O)C(C)C)n2)c(OC(C)C)cc1C1CCNCC1
active: Potency [1] 7.57 µM | Potency [3] 23.5 µM | Potency [4] 9.34 µM | Potency [5] 4.68 µM | Potency [6] 6.61 µM | Potency [10] 10.5 µM | Potency [7] 16.6 µM | Potency [8] 9.34 µM
inactive: activation [1] 21.6% | Potency [2] | Potency [9]

CN1CCc2c(c3ccccc3n2Cc2ccc(C(=O)NO)cc2)C1
inactive: activation [1] 77.5% | Potency [2] | Potency [9]
active: Potency [1] 34.3 µM | Potency [4] 20.9 µM | Potency [6] 9.34 µM | Potency [7] 20.9 µM | Potency [8] 23.5 µM

COc1cc(N2CCC(N(C)C)CC2)ccc1Nc1ncc(Cl)c(Nc2ccccc2P(C)(C)=O)n1
inactive: activation [1] -5.31% | Potency [2] | Potency [9]
active: Potency [1] 2.69 µM | Potency [3] 6.61 µM | Potency [4] 7.42 µM | Potency [5] 0.0934 µM | Potency [6] 2.63 µM | Potency [8] 7.42 µM

Cc1ccnc(NS(=O)(=O)c2ccc(NC(=O)Nc3ccc(S(=O)(=O)Nc4nccc(C)n4)cc3)cc2)n1
active: Potency [1] 9.68 µM
inactive: activation [1] 21% | Potency [2] | Potency [9] | viability [3] 112% | Potency [5] | Potency [6] | Potency [10] | Potency [7] | Potency [8]

CCCCOc1c(C(=O)c2c(F)cc(C)cc2F)cnc2n[nH]cc12
inactive: activation [1] 10.1% | Potency [2] | Potency [9]
active: Potency [1] 3.79 µM | Potency [4] 2.09 µM | Potency [6] 2.95 µM | Potency [7] 2.63 µM | Potency [8] 3.72 µM

O=C1Cc2cc(CCN3CCN(c4nsc5ccccc45)CC3)c(Cl)cc2N1
inactive: activation [1] -69% | Potency [11] | Potency [2] | Potency [9]
active: Potency [1] 27.6 µM
